GPT2 inh: blocks human glutamate pyruvate transaminase 2. hit rate 0.25% among 100,000. AID 1671188. Potency, µM (top dose mostly 57.7 µM), for inactives: top-dose activity change, negative = inhibition, usual class: inhibitors. Recombinant GPT2, coupled pyruvate oxidase/HRP Amplex Red fluorescence; note: nearly all actives have a fitted effect of over 60% in size
Target sequence (Q8TD30 whole entry, looked up): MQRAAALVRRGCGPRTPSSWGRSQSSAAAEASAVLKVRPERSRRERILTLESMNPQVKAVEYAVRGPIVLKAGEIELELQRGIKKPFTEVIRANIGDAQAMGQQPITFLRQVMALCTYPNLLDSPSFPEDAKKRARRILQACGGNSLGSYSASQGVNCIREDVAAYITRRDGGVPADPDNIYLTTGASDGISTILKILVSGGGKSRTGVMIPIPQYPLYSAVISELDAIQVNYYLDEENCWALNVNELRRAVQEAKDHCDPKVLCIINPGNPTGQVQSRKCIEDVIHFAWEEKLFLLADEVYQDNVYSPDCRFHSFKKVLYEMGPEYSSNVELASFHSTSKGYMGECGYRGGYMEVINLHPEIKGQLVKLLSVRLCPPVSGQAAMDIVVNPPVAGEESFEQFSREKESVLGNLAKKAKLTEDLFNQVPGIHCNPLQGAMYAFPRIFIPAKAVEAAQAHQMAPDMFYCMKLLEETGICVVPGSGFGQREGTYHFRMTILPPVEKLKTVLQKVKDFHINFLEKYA
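Fluorescence of coupled pyruvate oxidase/HRP/Amplex Red system (50uM Amplex, 30 min, dark) reports pyruvate formed by GPT2. Enzyme reaction: 10ng/uL GPT2, 2mM L-alanine, 250uM a-KG, 30 min room temperature, pH 7.5; 50uM AOA control.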
HEK cytotox: HEK 293 cell cytotoxicity | hit rate 6.6% among 94,000 | Potency, µM (titrated, usually from 115 µM), for the others: at the top dose activity change, negative = cytotoxicity, hits mostly inhibitors | HEK 293 viability, ATP luminescence (CellTiter-Glo), 48-72 h; note: nearly all actives have a fitted effect of over 60% in size
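Cytotoxicity was scored by loss of ATP-coupled luminescence (CellTiter-Glo) in HEK 293 cells. Compound treatment ran 48 or 72 hr at 37 degree Celsius, 5% CO2, 95% humidity.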
NPR1 antag: blocks ANP-stimulated signaling of human Npr1 receptor. P16066. HEK293 hNpr1 GloSensor cGMP, ANP-stimulated luminescence. Potency, µM (top dose mostly 46.3 µM), without a hit: at the top dose activity change, negative = inhibition, usual class: inhibitors. hit rate 1.6% among 76,000; calls by dose curve; note: nearly all actives have a fitted effect of over 60% in size
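Compound pre-incubated 30 min at room temperature on GloSensor-loaded HEK293 cells stably carrying hNpr1 and the pGS-40F cGMP biosensor. Stimulation uses hNppA at 0.1 nM final; luminescence is taken at baseline and 20 min post-agonist.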
3T3 cytotox: kills NIH 3T3 cells; NIH 3T3 viability, CellTiter-Glo ATP luminescence, 48-72 h; Potency, µM (highest dose often 96.7 µM), for the others: top-dose activity change, negative = cytotoxicity, actives largely listed as inhibitors; hit rate 4.3% among 94,000; AID 1345082; note: nearly all actives have a fitted effect of over 55% in size
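Cytotoxicity was measured by CellTiter-Glo ATP luminescence after 48 or 72 h compound exposure at 37 °C. Mouse NIH 3T3 fibroblasts were seeded at 400 cells/well and dosed by 23 nL pin transfer.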
Luciferase inh: inhibitors of firefly (Photinus pyralis) luciferase; P08659; purified P. pyralis luciferase, luminescence, biochemical; Potency, µM (top dose mostly 115 µM), actives largely listed as inhibitors; hit rate 2.5% among 76,000; AID 1347043; note: nearly all actives have a fitted effect of over 65% in size
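FLuc 10nM, D-luciferin 10uM, ATP 10uM, Mg acetate 10mM, Tris acetate pH 7.5, Tween/BSA; cpd qHTS; enzyme added last; CCD luminescence.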
Starred values were filed as active, the others as inactive; i = inactive; ? = inconclusive; . = no result shown; ! = not confirmed by another sample; [ ] = another dose, or the depositor's remark. Compounds with a hit are over-represented: about 10% of the library has one in this group of screens. Unless noted, calls come from the whole dose curve; as a rule, active = well fitted curve in the direction sought with a large enough effect; inconclusive = small, poorly fitted or top-dose-only effect, or another doubt; inactive = no such curve, though single readings can be large; an effect the other way counts as inactive or inconclusive. % is set by controls: 0 for no effect and ±100 for the full control effect; potency is the fitted concentration of half-maximal effect.

SMILES | GPT2 inh | HEK cytotox | NPR1 antag | 3T3 cytotox | Luciferase inh
O=C(c1ccc(-c2ccc(N3CCCCC3)nc2)cc1)N1CCCC1 | -1% | ? | ? | 40µM* | 28µM*
COc1ccccc1NC(=O)Cn1c(-c2ccc(F)cc2)nc(C)cc1=O | -21% | ? | -6% | -14% | i
CC(C)CNC(=O)C1CCN(c2ccnc3ccnn23)CC1 | -5% | ? | . | -31% | .
CC(C)c1ccc(CN2CCCC3(CCN(C(=O)c4ccnn4C)C3)C2)cc1 (configuration not stated) | i | 40µM* | -15% | -27% | i
Fc1ccc(OCCc2noc(C3CCCN3)n2)cc1 (configuration not stated) | i | ? | 4% | -8% | i
O=C(NCc1ccco1)c1ccc2c(c1)n(Cc1ccc(F)cc1)c(=O)c1ccnn12 | i | ? | -5% | 22µM* | i
COC[C@@H]1CN(C(=O)c2cccc(C#N)c2)C[C@H]1c1ccncc1 | i | i | -9% | i | i
COCCN1C(=O)CC[C@]2(C(=O)Nc3ccccn3)CCCC[C@@H]12 | -3% | -14% | 1% | 0% | i
Cc1nc(CNC(=O)c2ccc3oc(-c4cccc(F)c4)nc3c2)cs1 | -37% | ? | 2% | -1% | 32µM*
CNC(=O)c1cccc(-c2cnc3[nH]cc(CC(=O)NCc4cccs4)c3c2)c1 | -7%[88.5 µM] | ? | -14%[70.6 µM] | 89µM* | i
COc1ncccc1-c1cnc2[nH]cc(CC(=O)NC3CC3)c2c1 | -3%[88.5 µM] | ? | -25%[70.6 µM] | 25µM* | i
COc1cccc(Nc2ncc3c(n2)C(C)(C(=O)NCc2ccc4c(c2)OCO4)CC3)c1 (configuration not stated) | 4%[88.5 µM] | 32µM* | ? | ? | i
Fc1ccc(-c2cc(-c3cn[nH]c3)c3cncn3c2)cc1 | -19%[88.5 µM] | ? | -15%[70.6 µM] | 45µM* | i
CC(C)NC(=O)N[C@H]1CCN2C(=O)c3cc(-c4ccc(F)cc4F)ccc3NC(=O)[C@H]12 | -26%[88.5 µM] | ? | -6%[70.6 µM] | -28%[174 µM] | i
COc1ccc(-c2cc(N3CCCC(NC(=O)c4ccc(C)cc4)C3)n[nH]2)cc1 (configuration not stated) | i | ? | -9% | ? | ?
O=C(Nc1cccc(C(F)(F)F)c1)c1nc2c(o1)CCN(Cc1ccccc1)CC2 | ? | ? | 0%[70.6 µM] | ? | i
CC(=O)N1CCN(c2nc3c(s2)CC(C(=O)NCc2cc(F)cc(F)c2)CC3)CC1 (configuration not stated) | -11% | ? | -3% | -18% | i
O=C(NC1CCCCC1)c1ccc2nnc(-c3cccc(C(F)(F)F)c3)n2c1 | ? | 32µM* | . | ? | .
Cc1nn(CCC#N)c(C)c1[C@@H]1C=C[C@@H](NC(=O)Nc2ccccc2)C1 | i | -3%[172 µM] | 3%[70.6 µM] | ? | ?
O=C(CCc1ccnc(N2CCOCC2)c1)Nc1ccc2c(c1)OCO2 | i | -24% | -12% | -28% | 35µM*
Clc1cc(NCc2cccs2)n2nccc2n1 | i | 40µM* | ? | ? | i
COc1ccc(Nc2ccnc(N3CCC(C(=O)NCC4CC4)CC3)n2)cc1 | -43% | ? | . | 40µM* | .
Cc1ccc(CNC(=O)N2CC(Oc3cccc(-c4nc(C)no4)c3)C2)cc1 | i | 45µM* | -13% | ? | i
Cn1ncc2c(C(=O)NC3CCCCCC3)cc(-c3ccccc3F)nc21 | . | -30% | . | -22% | .
CN(C(=O)Nc1ccc(Cl)cc1)C1CCCc2ccccc21 (configuration not stated) | i | 89µM* | -6%[70.6 µM] | ? | 28µM*
SMILES | GPT2 inh | HEK cytotox | NPR1 antag | 3T3 cytotox | Luciferase inh
CC(=O)N1CC2(Cc3ccccc31)CN(C(=O)Nc1ccccc1)C2 | ? | -21%[172 µM] | 5%[70.6 µM] | ? | i
COc1ccc(CCNC(=O)CNC(=O)c2ccc(-c3cnc4ccccc4c3)cc2)cc1 | i | -29% | . | -9% | .
CCCCNC(=O)c1cccc(CN2C(=O)CC(c3ccccc3C)C(C(=O)OCC)=C2C)c1 (configuration not stated) | -2% | ? | -3% | ? | i
CN(CCC(O)c1ccccc1)c1nccc(-c2cccnc2)n1 (configuration not stated) | -9% | 32µM* | 4% | ? | i
CCN1c2cc(C(=O)Nc3ccc(OC)cc3)ccc2C(=O)N2CCCCC21 (configuration not stated) | i | ? | -2% | ? | i
CN(C)[C@@H]1CN(C(=O)C2CC2)CC[C@@H]1CO | i | -5% | 11% | -22% | ?
COc1cccc(CN2CCC3(CC2)c2[nH]c4ccccc4c2CCN3C)c1 | i | 25µM* | 0% | 22µM* | i
Cc1cn2nc(C(=O)NCc3ccccn3)cc2c(=O)[nH]1 | i | -6% | 18% | -16% | i
O=C(C1CC1)N1CCC(C(=O)N2CCC(N3Cc4ccccc4C3=O)CC2)CC1 | -2% | -10% | . | -15% | .
O=c1ncn(Cc2ccccc2)c2ccc(-c3ccc(F)cc3F)nc12 | -11%[88.5 µM] | -13%[172 µM] | -2%[70.6 µM] | 89µM* | i
O=C1CCN(S(=O)(=O)c2cccc(F)c2)CCCC(c2nc(-c3cccnc3)no2)CCN1 (configuration not stated) | -4% | -9% | 1% | -6% | i
O=C(NCc1ccccc1)C1CCCN(c2nccc(Nc3ccccc3F)n2)C1 (configuration not stated) | -13% | 18µM* | . | 32µM* | .
CC(C)CNC(=O)C1COC2(CCN(C(=O)c3ccc(F)cc3F)CC2)N1C(=O)c1ccccc1 (configuration not stated) | -14% | ? | -11% | -5% | i
CN(Cc1cc(C[C@@H]2C[C@H](NC(=O)C(C)(C)C)C2(C)C)no1)c1ccccc1 | -7%[88.5 µM] | 89µM* | ? | ? | i
O=C1NC(=NC2CCCCC2)C2(CCN(Cc3cccnc3)CC2)N1c1cccnc1 | i | i | . | 2% | .
CS(=O)(=O)N1CCC(N2C(=O)C3(CCCCC3)C2c2ccccc2)CC1 (configuration not stated) | i | -3% | 6% | 3% | i
O=C(NC1CCN(c2nccc(Nc3ccccc3Cl)n2)CC1)C1CCCC1 | -3% | ? | . | 28µM* | .
O=C(NC1CCc2n[nH]c(=O)n2CC1)c1cncc(Br)c1 (configuration not stated) | i | 2% | -1% | i | i
CCOC(=O)C1CCN(C(=O)c2cn3cc(-c4ccc(C(F)(F)F)cc4)sc3n2)CC1 | i | ? | . | 40µM* | .
Cn1c2c(c3cc(F)ccc31)CN(C(=O)Nc1ccc(Cl)cc1)CC2 | ? | ? | -15% | 28µM* | 25µM*
N#Cc1ccc(CN2CCc3ncc(C(=O)NCCOc4ccccc4)n3CC2)cc1 | -1%[88.5 µM] | 71µM* | ? | ? | i
O=C1N(Cc2ccccc2)c2ccccc2C12CCN(Cc1ccccc1)C2 (configuration not stated) | i | ? | 5% | ? | i
COCCNC(=O)[C@H]1C[C@H](Oc2ccccc2)CN1Cc1cccn1C | -16% | ? | 5% | -1% | i

From PubChem BioAssay
